p97 inhibitor: blocks human p97 ATPase activity; P55072; recombinant p97 ATPase, Kinase-Glo ATP luminescence, 3 h; inhibition, % at 8 µM; 0.42% of 220,000 active; in the data active means inhibition above about 15%;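 further: 0% = DMSO vehicle and 100% = wells lacking enzyme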
PKD1 inh: inhibitors of human PKD1 kinase | PKD1 kinase fluorescence polarization assay | 0.056% of 200,000 active | Q15139 | inhibition, % (concentration not given with the values) | AID 797; in the data active means inhibition above about 50%
FAS-TE inh: FAS thioesterase (human) inhibition | 0.67% of 360,000 active | inhibition, % at 15 µM | recombinant FAS-TE, OMFH fluorogenic substrate, fluorescence endpoint | P49327;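 active means compounds whose normalised, plate-corrected inhibition of enzyme fluorescence in the single-dose primary screen is 50% or more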;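 further: 0% = DMSO with enzyme and 100% = substrate without enzyme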
DTT redox prof: compounds producing H2O2 with reducing agent – biochemical, NIH compound library profiling, artefact control for MLSCN library redox annotation, primary screen. DTT-dependent redox cycling H2O2, phenol red/HRP absorbance; 100% = 100 µM peroxide control, 0% = buffer. activation, % at 10 µM. 0.03% of 200,000 active;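 active means activation of at least 50% relative to the plate's high and low controls in the primary single-dose screen; inactive means activation below 50%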;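 further: compound incubated with DTT at 0.8 mM final as the reducing agent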
UBC9 SUMO inh: inhibitors of human SUMOylation (UBC9). P63279. 0.36% of 290,000 active. HTRF SUMOylation assay, SAE1/SAE2 + UBC9, in vitro. inhibition, % at 35 µM; in the data active means inhibition above about 50%, passing the limit was not always enough
Target sequence (P63279 whole entry, looked up): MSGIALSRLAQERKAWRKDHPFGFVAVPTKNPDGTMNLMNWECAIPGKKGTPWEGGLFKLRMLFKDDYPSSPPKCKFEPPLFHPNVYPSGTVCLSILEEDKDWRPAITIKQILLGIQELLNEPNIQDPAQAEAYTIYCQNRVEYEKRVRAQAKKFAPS
Furin inhibitor: human furin inhibition. purified furin, fluorogenic substrate cleavage. 0.061% of 220,000 active. P09958. AID 463115. inhibition, % at 20 µM or 30 µM; in the data active means inhibition above about 25%
FAS-TE inh conf: confirmation of human fatty acid synthase thioesterase inhibitors; AID 624325; 45% of 2,300 active; shares compounds with FAS-TE inh; recombinant FAS-TE, OMFH fluorogenic substrate, fluorescence; inhibition, % at 15 µM;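 active means compounds inhibiting the enzyme by at least 50% at 15 µM in any one of the replicates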;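 further: 0% = enzyme with DMSO only and 100% = wells lacking enzyme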
* = called active by the depositor. This is a sample that favours compounds with a hit; in the whole collection about 1.2% have one here.

What do the screens show for `CC[C@@H]1C(c2ccc(F)cc2)=NN(c2ccc(Br)cc2)[C@H]1C(=O)N1CCOC1=O`?
FAS-TE inh: 34

Results for COc1ccc(-c2csc3ncnc(N4CCN(S(=O)(=O)c5cccc(C(F)(F)F)c5)CC4)c23)cc1 ?
FAS-TE inh: 50*; FAS-TE inh conf: 8

What do the screens show for `Cc1ccccc1Nc1nc(Cl)nc(NC(C)(C)C)n1`?
FAS-TE inh: 4

Results for CCOC(=O)C1(C)CCCN(C(=O)COc2ccccc2)C1 (configuration not stated) ?
FAS-TE inh: -4

What do the screens show for `Cc1c(Br)c(=O)oc2c(Br)c(O)ccc12`?
p97 inhibitor: 6; PKD1 inh: 2; FAS-TE inh: -4; DTT redox prof: -2; UBC9 SUMO inh: 20; Furin inhibitor: -29

What do the screens show for `CNc1nc2cc([N+](=O)[O-])c([N+](=O)[O-])cc2nc1NC`?
p97 inhibitor: -2; PKD1 inh: -8; FAS-TE inh: -2; DTT redox prof: 1; UBC9 SUMO inh: -15; Furin inhibitor: -8

How did O=c1[nH]c2cc([N+](=O)[O-])c([N+](=O)[O-])cc2[nH]c1=O do in these assays?
p97 inhibitor: 0; PKD1 inh: -2; FAS-TE inh: 66*; DTT redox prof: -1; UBC9 SUMO inh: 8; Furin inhibitor: -7; FAS-TE inh conf: 73*

How did COc1ccc(/C=C2\SC(=O)N(CCNC(=O)C3CCN(S(=O)(=O)c4cccs4)CC3)C2=O)cc1 do in these assays?
p97 inhibitor: 2; PKD1 inh: -4; FAS-TE inh: 54*; DTT redox prof: 1; UBC9 SUMO inh: -2; Furin inhibitor: -12; FAS-TE inh conf: 16

How did COc1cc2sc(-c3ccc(S(C)(=O)=O)cc3)c(-c3ccc4c(c3)OCO4)c2cc1OC do in these assays?
FAS-TE inh: 80*; FAS-TE inh conf: 28

What do the screens show for `N=C1/C(=C\c2ccc(-c3cc(Cl)cc(Cl)c3)o2)C(=O)N=C2SC=C(c3ccccc3)N12`?
p97 inhibitor: 7; PKD1 inh: 1; FAS-TE inh: 17; DTT redox prof: 1; UBC9 SUMO inh: 38; Furin inhibitor: 11

How did CCS(=O)(=O)c1ccc2oc(Nc3ccc(C(C)C)cc3)nc2c1 do in these assays?
p97 inhibitor: 0; PKD1 inh: 3; FAS-TE inh: 52*; DTT redox prof: 0; UBC9 SUMO inh: 9; Furin inhibitor: 0; FAS-TE inh conf: 47*

Results for CCC(CC)C(=O)N(C)c1c(C)nc2c(OCc3cccc(Cl)c3)cccn12 ?
FAS-TE inh: 9

What do the screens show for `Cc1ccc(NC(=O)C2CCN(S(=O)(=O)c3ccc(C(C)(C)C)cc3)CC2)cc1S(=O)(=O)N1CCOCC1`?
FAS-TE inh: 89*; FAS-TE inh conf: 31

How did O=[N+]([O-])c1cc2ncccc2c2ncccc12 do in these assays?
FAS-TE inh: -2

What do the screens show for `N#Cc1ccccc1S(=O)(=O)N1CCN(c2nc(-c3ccccc3)nc3ccccc23)CC1`?
FAS-TE inh: 26

What do the screens show for `CN1CCN(c2ccc([N+](=O)[O-])cc2/C=N/NC(=O)c2cccc([N+](=O)[O-])c2)CC1`?
p97 inhibitor: 0; PKD1 inh: -7; DTT redox prof: -1; UBC9 SUMO inh: -6; Furin inhibitor: 0

What do the screens show for `N#Cc1cc(-c2ccccc2)nc(Oc2ccccc2)n1`?
p97 inhibitor: 2; PKD1 inh: 3; FAS-TE inh: 69*; DTT redox prof: 1; UBC9 SUMO inh: 28; Furin inhibitor: -7; FAS-TE inh conf: 45*

How did O=C1CC(N(CCc2ccccc2)C(=S)Nc2cc(Cl)ccc2Cl)C(=O)N1c1c(Cl)cccc1Cl (configuration not stated) do in these assays?
p97 inhibitor: 5; PKD1 inh: -5; FAS-TE inh: 56*; DTT redox prof: -3; UBC9 SUMO inh: -46; Furin inhibitor: -7; FAS-TE inh conf: 9

Results for COc1ccc([N+](=O)[O-])cc1NC(=O)c1cn(-c2ccc(Cl)cc2)c(=O)c2ccccc12 ?
p97 inhibitor: 10; PKD1 inh: -4; FAS-TE inh: 91*; DTT redox prof: 0; UBC9 SUMO inh: 6; Furin inhibitor: -17; FAS-TE inh conf: 2

What do the screens show for `CCCS(=O)(=O)NC(=O)C1(C)CCCN(C(=O)c2ccc3ccccc3c2)C1` (configuration not stated)?
FAS-TE inh: -8

Source: PubChem BioAssay
